IL1B secr inh – qHTS for Inhibitors of Inflammasome Signaling: IL-1-beta AlphaLISA Primary Screen; THP-1 LPS/ATP IL-1B secretion, AlphaLISA, 16 h; active compounds read low; activity change, % at 57.5 µM; 4.7% of 360,000 active; AID 743279, 2014; in the data active = activity change below about -50%; inconclusive = mostly about -30% to -49%
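THP-1 cells pretreated 1 hr with compounds (up to 57.5 uM final), then stimulated with LPS (250 ng/mL final) plus ATP (1.25 mM final); secreted IL-1B measured by AlphaLISA after 16 hr, decreased signal indicating inhibition.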
DT40 TDP1 no CPT – qHTS for Inhibitors of human tyrosyl-DNA phosphodiesterase 1 (TDP1): qHTS in cells in absence of CPT. DT40 Tdp1-/- hTDP1 cells, no CPT, ATP luminescence, 48 h. Potency, µM (titrated, usually from 46.2 µM), for inactives: at the highest dose activity change, negative = growth inhibition, usual class: inhibitors. 15% of 420,000 active. AID 686978, 2013; also: potency is read from the fitted curve at half-maximal effect; nearly all actives have a fitted effect of over 55% in size
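DT40 Tdp1-/-;hTDP1 cells, no CPT (DMSO vehicle only), 400 cells/well; compounds pin-transferred; ≥48 hr, 37 °C; CellTiter-Glo 30 min RT dark, luminescence read.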
ELG1 DNA repair – qHTS screen for small molecules that inhibit ELG1-dependent DNA repair in human embryonic kidney (HEK293T) cells expressing luciferase-tagged ELG1; HEK293T ELG1-luciferase reporter, luminescence, 16 h; DNA damage induced by 5-fluorouridine; Potency, µM (top dose mostly 46.1 µM), for inactives: at the highest dose activity change, negative = inhibition, usual class: inhibitors; 2.3% of 330,000 active; also: potency is read from the fitted curve at half-maximal effect; nearly all actives have a fitted effect of over 55% in size
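Quantitative HTS, concentration-response format. 2,000 cells/well co-treated with 5-fluorouridine and compound, 16 hr in 5% CO2 at 37 °C; ONE-Glo luminescence read after 30 min.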
HT1080 IDH1KD tx – qHTS for induction of synthetic lethality in tumor cells producing 2HG: qHTS for the HT-1080-IDH1KD cell line. 2% of 360,000 active. Potency, µM (highest dose often 46.1 µM), without a hit: top-dose activity, negative = toxicity, hits mostly cytotoxic. HT-1080 IDH1 knockdown viability, ATP luminescence, 48 h. AID 686971, 2013;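 also: potency is read from the fitted curve at half-maximal effect; 0% = DMSO wells and -100% = cell-free medium wells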
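% activity derives from luminescence (CellTiter-Glo), normalised to DMSO and no-cell wells. HT-1080-IDH1KD cells, 750/well, had 48 h compound exposure at 37 °C.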
DT40 TDP1 CPT – qHTS for Inhibitors of human tyrosyl-DNA phosphodiesterase 1 (TDP1): qHTS in cells in presence of CPT. chicken DT40 Tdp1-/-;hTDP1 cells + 20 nM CPT, ATP luminescence, 48 h. Potency, µM (highest dose often 46.2 µM), without a hit: at the highest dose activity change, negative = growth inhibition, usual class: inhibitors. 12% of 420,000 active; also: potency is read from the fitted curve at half-maximal effect; nearly all actives have a fitted effect of over 55% in size
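Chicken DT40 Tdp1-/- cells stably complemented with human TDP1 were seeded at 400 cells/well in medium containing 20 nM camptothecin, exposed to pin-transferred compounds, and grown at 37 °C for at least 48 hr. Viability was read as ATP luminescence.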
HT1080-NT tox – qHTS for induction of synthetic lethality in tumor cells producing 2HG: qHTS for the HT-1080-NT fibrosarcoma cell line | AID 686970, 2013 | Potency, µM (doses to about 46.1 µM), inactives show at the highest dose activity, negative = less viability, actives largely listed as cytotoxic | 1.6% of 360,000 active | HT-1080-NT fibrosarcoma viability, CellTiter-Glo ATP luminescence, 48 h;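 also: NT is the 2HG producing partner of a matched IDH1 knockdown line; potency is read from the fitted curve at half-maximal effect; 0% = DMSO-treated cells and -100% = media-only wells without cells; nearly all actives have a fitted effect of over 55% in size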
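Viability of the 2HG-overproducing fibrosarcoma line after 48 hours of compound exposure at 37 degrees C was determined by luminescence with CellTiter-Glo, and concentration-effect curves were then fitted and categorized.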
The depositor's hits bear a star; [ ] = remark or other dose. This is a sample that favours compounds with a hit; in the whole collection about 19% have one here. Unless noted, calls follow the shape of the dose curve; as a rule, active = well fitted curve in the direction sought with a large enough effect; inconclusive = small, poorly fitted or top-dose-only effect, or another doubt; inactive = no such curve, though single readings can be large; an effect the other way counts as inactive or inconclusive. Unless noted, % is scaled to controls: 0 for no effect and ±100 for the full control effect.

How did Cc1ccc2c(c1)N(C(=O)CCC(=O)N1CCN(c3ccccc3)CC1)CCO2 do in these assays?
IL1B secr inh: 7; DT40 TDP1 no CPT: inconclusive; ELG1 DNA repair: -9%; HT1080 IDH1KD tx: 12%; DT40 TDP1 CPT: inconclusive; HT1080-NT tox: -3%

Results for CC(C)C(NC(=O)CNC(=O)OC(C)(C)C)C(=O)NCc1ccc(Cl)cc1 (stereo unspecified) ?
IL1B secr inh: -11; DT40 TDP1 no CPT: 10%; ELG1 DNA repair: -1%; HT1080 IDH1KD tx: 6%; DT40 TDP1 CPT: 14%; HT1080-NT tox: -9%

What do the screens show for `CN(C)S(=O)(=O)c1cccc(NC(=O)CSc2nc3ccccc3[nH]2)c1`?
IL1B secr inh: -61*; DT40 TDP1 no CPT: inconclusive; ELG1 DNA repair: 13µM*; HT1080 IDH1KD tx: inconclusive; DT40 TDP1 CPT: inconclusive; HT1080-NT tox: -16%

Results for Cc1ccc(OCC(=O)N/N=C/c2ccc([N+](=O)[O-])o2)cc1 ?
IL1B secr inh: -25; DT40 TDP1 no CPT: 13µM*; ELG1 DNA repair: -16%; HT1080 IDH1KD tx: inconclusive; DT40 TDP1 CPT: 16µM*; HT1080-NT tox: inconclusive

Results for CCOc1ccccc1-n1nnnc1SC(C)C(=O)OC (stereo unspecified) ?
IL1B secr inh: 0; DT40 TDP1 no CPT: -6%; ELG1 DNA repair: 8%; HT1080 IDH1KD tx: 14%; DT40 TDP1 CPT: 1%; HT1080-NT tox: 3%

Results for CCOC(=O)c1ccc(Nc2c(-c3ccc(OC)cc3)nc3nc[nH]n23)cc1 ?
DT40 TDP1 no CPT: 23µM*; DT40 TDP1 CPT: 21µM*

What do the screens show for `CCN(CC)S(=O)(=O)c1cc(C(=O)Nc2ccc(Cl)cn2)ccc1C`?
IL1B secr inh: -54*; DT40 TDP1 no CPT: 16µM*; ELG1 DNA repair: inconclusive; HT1080 IDH1KD tx: -3%[9.24 µM]; DT40 TDP1 CPT: inconclusive; HT1080-NT tox: -10%

How did CCCCNC(=O)CCCn1c(=O)c2ccccc2n(Cc2cccc(Cl)c2)c1=O do in these assays?
DT40 TDP1 no CPT: 23µM*; DT40 TDP1 CPT: 23µM*

Results for COc1cc(OC)nc(Oc2ccccc2C(=O)Oc2ccc(C)cc2)n1 ?
IL1B secr inh: -12; DT40 TDP1 no CPT: -10%; ELG1 DNA repair: -2%; HT1080 IDH1KD tx: 0%; DT40 TDP1 CPT: -12%; HT1080-NT tox: 15%

Results for COc1ccc(-n2c(O)c(C=Nc3ccccc3)c3ccccc3c2=O)cc1OC ?
IL1B secr inh: -11; DT40 TDP1 no CPT: inconclusive; ELG1 DNA repair: -12%; HT1080 IDH1KD tx: 1%; DT40 TDP1 CPT: inconclusive; HT1080-NT tox: -5%

Results for COc1ccc(CCNC(=O)Cn2nc(C)n3c(cc4cc(F)ccc43)c2=O)cc1OC ?
DT40 TDP1 no CPT: 5%; DT40 TDP1 CPT: 4%

What do the screens show for `COC(=O)c1ccc2nc(-c3ccc(C#N)cc3)c(Cc3ccsc3)n2c1`?
IL1B secr inh: -6; DT40 TDP1 no CPT: 23µM*; HT1080 IDH1KD tx: -19%; DT40 TDP1 CPT: inconclusive; HT1080-NT tox: -6%
